The results in this text go back to ChEMBL document CHEMBL3433997, “St. Jude Leishmania screening dataset” (2016).

As usually defined, the inhibition is the drop in the measured response relative to a control, in per cent.

Holding throughout (format): functional
Assay [1] addresses Solute carrier family 2, facilitated glucose transporter member 1 (Homo sapiens) (UniProt P11166). As to the kind of experiment: ST_JUDE_LEISH: Cytotoxicity at 2uM final concentration against transgenic Leishmania Mexicana promastigotes LmGLUT1 that are glucose transport deficient and complemented with the human glucose transporter GLUT1. Activity is measured by DNA content using SYBR green in vitro.

Assay [2] deals with Hexose transporter 1 (Plasmodium falciparum) (UniProt O97467). As to the kind of experiment: ST_JUDE_LEISH: Cytotoxicity at 2uM final concentration against transgenic Leishmania Mexicana promastigotes LmPfHT that are glucose transport deficient and complemented with the Plasmodium falciparum hexose transporter. Activity is measured by DNA content using SYBR green in vitro.
In assay [3] the target is Glucose transporter (Leishmania mexicana) (UniProt O61059). As to the kind of experiment: ST_JUDE_LEISH: Cytotoxicity at 2uM final concentration against transgenic Leishmania Mexicana promastigotes LmGT2 that are glucose transport deficient and complemented with the L. Mexicana glucose transporter 2. Activity is measured by DNA content using SYBR green in vitro.

Sequence of Solute carrier family 2, facilitated glucose transporter member 1 (Homo sapiens) (P11166 whole entry): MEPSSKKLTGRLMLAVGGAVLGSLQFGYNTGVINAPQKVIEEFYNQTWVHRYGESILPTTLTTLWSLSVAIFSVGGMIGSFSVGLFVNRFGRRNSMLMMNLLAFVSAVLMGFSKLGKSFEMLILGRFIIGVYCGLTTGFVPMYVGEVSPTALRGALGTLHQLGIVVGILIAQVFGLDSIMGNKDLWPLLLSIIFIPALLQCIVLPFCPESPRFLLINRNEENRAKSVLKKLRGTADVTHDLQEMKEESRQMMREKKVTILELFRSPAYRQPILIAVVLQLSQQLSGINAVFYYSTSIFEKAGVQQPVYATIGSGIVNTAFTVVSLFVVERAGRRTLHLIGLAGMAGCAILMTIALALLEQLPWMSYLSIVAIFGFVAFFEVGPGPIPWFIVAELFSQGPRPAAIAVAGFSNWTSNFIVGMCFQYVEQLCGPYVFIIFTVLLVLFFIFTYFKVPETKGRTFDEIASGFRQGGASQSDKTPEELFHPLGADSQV

Take `COc1ccc(-c2cncc(-c3ccc(OC)c(OC)c3)n2)cc1OC`: the inhibition in assay [1] worked out at 2.76%; in assay [2] it was 2.56%; in assay [3], 3.88%.
For the compound `Cc1c(CC(=O)NCCC2CCN(CCCCCNC(=O)/C=C/c3ccc(Cl)c(Cl)c3)CC2)sc2ccc(Cl)cc12`, the inhibition worked out at 4.42% in assay [1], 5.42% in assay [2] and 6.13% in assay [3].
The corresponding values for `O=C1CCCN1CCCNCc1ccc(-c2ccc(-c3nc4cc(C(F)(F)F)ccc4[nH]3)s2)cc1` are 4.04%, 1.98% and 3.27%.
The corresponding values for `CCCCCC(C)N/C(=N/c1ccccc1Br)Nc1ccc(C#N)cc1O` (stereo not given) are 2.35%, 1.33% and 0.92%.
Regarding `O=C(NC1CCN(CCN2CCC(c3cn(CCO)c4ccccc34)CC2)CC1)c1ccc(-c2ccc(C(F)(F)F)cc2)cc1`, the inhibition in assay [1] was -1.51%; in assay [2], 3.18%; in assay [3], 0.94%.
The corresponding values for `Cc1cnc(CNCc2ccc(S(=O)(=O)Nc3ccc(Oc4cccc(Cl)c4)cc3)cc2)cn1` are 5.34%, 2.83% and 2.07%.
As to `COc1ccc(CN2CCCC(Nc3ccc(F)c(F)c3)C2)c(O)c1` (stereo not given), the values for the inhibition in assay [1], in assay [2] and in assay [3] were 2.58%, 1.39% and 3.1%, respectively.
The corresponding values for `N#Cc1ccc(-c2ccc(C(=O)NCC3CCN(CCN4CCC(c5ccc6c(c5OCC(N)=O)CCCC6)CC4)CC3)cc2)cc1` are -0.38%, -0.09% and 2.54%.
As for `O=C(NCCN1CCCC1)c1cccc(-c2ccc(-c3nc4cc(F)ccc4[nH]3)cc2)c1`, the results for the inhibition in assay [1], in assay [2] and in assay [3] were -0.09%, -0.39% and -1.28%, respectively.
The corresponding values for `O=C(Nc1cccc(-c2cccc(-c3nc4ccccc4[nH]3)c2)c1)c1ccoc1` are 7.02%, 5.63% and 3.82%.
`CN1CCN(C(C(=O)NCc2cc(Cl)cc(Cl)c2)c2ccccc2-c2ccsc2)CC1` (stereo not given): the inhibition in assay [1] came out at 4.67%; in assay [2] it was 5.51%; in assay [3], 4.6%.
The corresponding values for `Cc1cccc2nc(-c3cccc(-c4cccc(NC(=O)Nc5ccc(Cl)cc5)c4)c3)[nH]c12` are -3.06%, -0.68% and -1.91%.
The corresponding values for `CN(C)Cc1cccc(-c2ccc(NC(=O)c3ccc4c(=O)n(CCN5CCCCC5)cnc4c3)cc2)c1` are 3.67%, 3.74% and 0.81%.
Turning to `Cc1cccc(C)c1CNc1nc(N2CCOCC2)cc2c(C)c(C)[nH]c12`, the values for the inhibition in assay [1], in assay [2] and in assay [3] were 3.7%, 3.43% and 4.38%, respectively.
As for `CCNc1cc(C(=O)N[C@@H](Cc2ccccc2)[C@H](O)CNC2(CC(C)C)CC2)cc(N2CCCCS2(=O)=O)c1`, the inhibition in assay [1] was -1.54%; in assay [2], 4.02%; in assay [3], -0.34%.
The corresponding values for `O=C(/C=C/c1ccc(Cl)c(Cl)c1)NCCCCCN1CCC(NC(=S)Nc2ccc(F)cc2F)CC1` are 16.5%, 14.9% and 14.5%.
The corresponding values for `O=C(CCNc1ccnc(NCCc2ccccc2)n1)Nc1ccccc1` are -0.28%, 3.7% and 2.66%.
On to `Cc1ccc(CNC(=O)[C@H](CCCN)Nc2cc(C)nc(NCC3CCCCC3)n2)cc1`, for which the inhibition in assay [1] turned out to be 1.46%; in assay [2], 1.17%; in assay [3], 0.32%.
The corresponding values for `CCNC(=O)NC1CCN(Cc2c(-c3cccs3)nc3ccccc3c2C(=O)N[C@@H](C)C2CCCCC2)CC1` are 2.27%, 0.77% and -0.86%.
The corresponding values for `O=C(N/C=N/c1cc([N+](=O)[O-])c(-c2cccnc2)n1-c1ccc(O)cc1)c1ccccc1` are -0.13%, -1.73% and -1.68%.
The corresponding values for `Cc1cccc2nc(-c3ccc(-c4ccc(CNCCNC(=O)c5ccnn5C)cc4)s3)[nH]c12` are 9.45%, 9.43% and 8.36%.
In the case of `CS(=O)(=O)NCCCNCc1cccc(-c2ccc(-c3nc4ccccc4[nH]3)s2)c1`, the inhibition came out at 12.1% in assay [1], 11.8% in assay [2] and 11% in assay [3].
The corresponding values for `CCN(CC)CCN(Cc1ccc(-c2ccc(C(F)(F)F)cc2)cc1)C(=O)Cn1c(CCc2cccc(F)c2F)nc(=O)c2sccc21` are 0.1%, 1.36% and -0.22%.
The corresponding values for `CCCCCCN1CCC(NCc2cccc(C#N)c2)CC1` are 0.29%, 0.77% and 2.03%.
The corresponding values for `O=C(Nc1cccc(C2=NCCN2)c1)Nc1cccc(C2=NCCN2)c1` are 1.69%, 5.37% and 1.1%.
In the case of `COc1ccc(CNC2CCN(C)CC2)cc1-c1ccc(S(=O)(=O)NCCc2ccccn2)cc1`, the inhibition in assay [1] was -0.85%; in assay [2], 0.85%; in assay [3], -0.1%.
With `CCc1cc(OC)c(C(=O)NC2CCN(C[C@H](O)c3ccnc4ccc(OC)cc34)CC2)cc1Br`, the inhibition is 1.58% in assay [1], -0.43% in assay [2] and -0.3% in assay [3].
The corresponding values for `Cc1cc(=O)c2cc(-c3ccc(OC(F)(F)F)cc3)ccc2[nH]1` are -2.2%, 0.49% and -0.86%.
The corresponding values for `CCOc1cccc2nc(NCCCNCc3ccc(Cl)c(Cl)c3)cc(NCCCNCc3ccc(Cl)c(Cl)c3)c12` are -3.5%, -0.94% and -0.45%.
The corresponding values for `C=Cc1sc(CNCCCNc2cc(=O)c3ccccc3[nH]2)c(C)c1Br` are 0.34%, 0.27% and -0.58%.
`CCC(=O)N[C@@H]1CN[C@@H](C#Cc2cc3c(Nc4ccc(OCc5cccc(F)c5)c(Cl)c4)ncnc3s2)C1`: the inhibition came to 2.02% in assay [1], 0.3% in assay [2] and 1.72% in assay [3].
The corresponding values for `CC(C)CCNC(=N)c1ccc(OCCCCCOc2ccc(C(=N)NCCC(C)C)cc2)cc1` are 12.4%, 12.5% and 8.15%.
The corresponding values for `CCCCC(CC)C(=O)C(NC(=O)[C@H](CSC(c1ccccc1)(c1ccccc1)c1ccccc1)NC(=O)OC(C)(C)C)C(=O)OC` (stereo not given in full) are 3.84%, 3.76% and 3.51%.
The corresponding values for `Oc1c(Cl)cc(-c2ccccc2)cc1CNC1CCCCC1` are 2.63%, 1.84% and 0.52%.
With `CC(=O)Nc1ccc(CN2CCC(CNC(=O)c3cc(-c4cccc(C(F)(F)F)c4)cs3)C2)cc1` (stereo not given), the inhibition in assay [1] was -0.71%; in assay [2] it was 0.04%; in assay [3] it was -5.57%.
